# Measured values reported in PubChem BioAssay.
# The source made the active and inactive calls. How the calls were made is not given here.
# Target: L-lactate dehydrogenase (Plasmodium falciparum (isolate CDC / Honduras)) (UniProt Q27743)
# Assay: PfLDH activity inhibition – cell lysate, 3D7 strain, counter-screen for P. falciparum growth inhibition project (AID 2304);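 further: 0% = vehicle and 100% = reference inhibitor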
# Conditions: P. falciparum 3D7 crude extract, LDH APAD/NBT absorbance; at 2 µM; hits give high values
# Sequence of L-lactate dehydrogenase (Plasmodium falciparum (isolate CDC / Honduras)) (Q27743 whole entry, looked up): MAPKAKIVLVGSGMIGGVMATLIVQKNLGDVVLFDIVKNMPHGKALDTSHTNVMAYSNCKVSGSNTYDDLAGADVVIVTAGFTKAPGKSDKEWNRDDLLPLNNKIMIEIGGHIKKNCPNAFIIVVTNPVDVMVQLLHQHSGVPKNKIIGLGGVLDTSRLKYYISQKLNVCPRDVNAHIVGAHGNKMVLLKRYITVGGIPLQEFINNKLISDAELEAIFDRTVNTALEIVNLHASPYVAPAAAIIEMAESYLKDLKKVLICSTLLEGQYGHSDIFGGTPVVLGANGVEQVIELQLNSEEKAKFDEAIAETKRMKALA
row,Structure (SMILES),inhibition
1,O=C1C(=Cc2cc(Cc3ccccc3)ccc2O)SC(=S)N1Cc1ccccc1,-2% (inactive)
2,CN(Cc1ccc(NC(=O)CCC2CCN(C(=O)/C=C/c3ccc(Cl)c(Cl)c3)CC2)cc1)C1CCOCC1,0% (inactive)
3,CC(C)(C)NCC(O)COc1ccc(Cl)cc1C1=NNC(=O)CC1 (configuration not stated),-2% (inactive)
4,CCc1nc2c(cnn2CC)c(NC2CCOCC2)c1CNC(=O)c1ccoc1C,2% (inactive)
5,CN1CCCC1CCNCc1ccc(-c2ccc(CNCCc3ccccc3)cn2)cc1 (configuration not stated),2% (inactive)
6,COc1ccc([N+](=O)[O-])cc1N(Cc1ccccc1-c1ccccc1)S(=O)(=O)c1ccc(C(F)(F)F)cc1,-2% (inactive)
7,Cc1cc(Br)cnc1CCCCN=C1NC(=O)CN1C,2% (inactive)
8,CS(=O)(=O)Nc1ccc2c(C3CCN(CCC4CCN(C(=O)/C=C/c5ccc(Cl)c(Cl)c5)CC4)CC3)c[nH]c2c1,-3% (inactive)
9,O=C(NC1CC1)c1ccc(Cn2c(SCc3cccc([N+](=O)[O-])c3)nc3ccccc3c2=O)cc1,1% (inactive)
10,CN1CCN(c2ccc3nc(-c4ccc5nc(-c6ccc(O)cc6)[nH]c5c4)[nH]c3c2)CC1,3% (inactive)
11,Cc1nc(-c2cccc(Nc3nccc(NCC(O)c4cccc(F)c4)n3)c2)cs1 (configuration not stated),1% (inactive)
12,Cc1ccc(C2(C)CN(CCCOc3cccc(-c4ccc(C(=O)NC(C)C)cc4)c3)CCO2)cc1 (configuration not stated),0% (inactive)
13,COc1cc2c(cc1OC)CC(NCCCCCCNCCc1ccc(Cl)cc1)CC2 (configuration not stated),1% (inactive)
14,CCOc1ccc(N2CCN(CCCCNC(=O)c3ccc(NC(=O)c4ccc(Cl)cc4)cc3)CC2)c(OCC)c1,2% (inactive)
15,CC(C)CCN(Cc1cncn1Cc1cccc(C(F)(F)F)c1)C(=O)c1cncc(-c2ccccc2)c1,-3% (inactive)
16,CCC1N=C(N)N=C(N)N1OCCCOc1c(Cl)cc(Cl)cc1Cl (configuration not stated),2% (inactive)
17,COc1cc(NC(=O)c2sc(-c3ccc(Cl)cc3)cc2NC(=O)c2ccncc2)ccc1OCCN1CCCC1,3% (inactive)
18,COc1ccc(-c2cccc(NC(=O)c3cccc(C#N)c3)c2)cc1CN1CCNCC1,0% (inactive)
19,O=C(Nc1ccccc1)c1cnc[nH]1,1% (inactive)

row,Structure (SMILES),inhibition
1,CC(C)NC[C@@H](O)[C@H](Cc1ccccc1)NC(=O)c1cc2c3c(c1)c(C(C)C)cn3CCS(=O)(=O)N2C,-3% (inactive)
2,CNc1ccc(CNCc2ccc(-c3ccc(-c4nc5ccc(F)cc5[nH]4)cc3)cc2)cc1,-5% (inactive)
3,CN(C)c1ccc(N2C(N)=NC(N)=NC23CCCC3)cc1,-2% (inactive)
4,Cc1cc(-c2cnc(N)c(-c3ccc(N4CCN(C)CC4)nc3)c2)cc(C)c1O,7% (inactive)
5,CCCCCCCN(Cc1ccc(OC(C)(C)C(=O)OCC)cc1)C(=O)Nc1ccccc1OC(F)(F)F,3% (inactive)
6,Cc1cccc2[nH]c(-c3ccc(-c4ccc(CN5CCN(CCO)CC5)cc4)cc3)nc12,-4% (inactive)
7,Cc1cccc2[nH]c(-c3ccc(-c4ccc(CN5CCN(c6ccc(C#N)cn6)CC5)cc4)s3)nc12,2% (inactive)
8,Cc1cccc2[nH]c(-c3ccc(-c4cccc(NC(=O)c5cncn5C)c4)s3)nc12,-5% (inactive)
9,c1ccc(COc2ccnc(NCCCOc3cccc(CN4CCCCC4)c3)c2)cc1,-2% (inactive)
10,CCc1sc(-c2ccc(C(C)(C)C)cc2)nc1C(=O)NCCCN1CCCC1=O,-5% (inactive)
11,COc1cccc(-c2ccc(NC(=O)C3CCCN(Cc4cccc(OC)c4O)C3)cc2)c1 (configuration not stated),1% (inactive)
12,COc1ccc(C2CC(c3ccccc3O)=NN2C(=O)c2ccco2)cc1OC (configuration not stated),1% (inactive)
13,CC(C)=C(C(=O)OCc1ccccc1)N1C(=O)[C@@H](NC(c2ccccc2)(c2ccccc2)c2ccccc2)[C@H]1[S@@](=O)CC(=O)OC(C)(C)C,-4% (inactive)
14,CC(C)CNC(=O)c1cncc(-c2cccc(CNC3Cc4ccccc4C3)c2)c1,1% (inactive)
15,O=C(/C=C/c1ccc(Cl)c(Cl)c1)NCCCCCN1CCC(NC(=O)Nc2ccc(F)cc2F)CC1,2% (inactive)
16,C[C@@H]1CN(c2ccc3occ(C(=O)Nc4ccc(-c5ccncc5)c(Cl)c4)c3c2)C[C@H](C)N1C,-4% (inactive)
17,CCNc1cc(C(=O)N[C@@H](Cc2ccccc2)[C@H](O)CN[C@H]2C[C@@H]3CC[C@H]2C3)cc(N2CCCCS2(=O)=O)c1,1% (inactive)
18,Cc1ccc2c(c1)nc(N)n2C[C@H](O)c1ccccc1,7% (inactive)
